Consider seven molecules from PubChem BioAssay (NCATS).

Structures are written as SMILES. Where “and” joins values, the source holds several entries; their conditions need not be identical. Identical values can stand only once. Results filed as inconclusive are left out. A number with no mark means an inactive call. Calls of active or inactive are those of the source. Calls follow the shape of the dose curve; as a rule, active = well fitted inhibition curve with a large enough effect; inconclusive = small, poorly fitted or top-dose-only effect; inactive = flat fitted curve, though single readings scatter.

Experiment [1] relates to CRL-7250. The experiment is described as follows: Cytotoxic Profiling of Annotated Libraries Using Quantitative High-Throughput Screening (AID 1296008). Also: potency is read from the fitted curve at half-maximal effect. As to max response: % is scaled to controls: 0 for no effect and ±100 for the full control effect. The following applies: Five cell lines viability, CellTiter-Glo ATP luminescence, 48-72 h; max response: hits give low values. The procedure, abridged:
(§1)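 Compounds were pin-transferred onto cells and incubated 48 or 72 hr at 37 degree Celsius, 95% humidity. CellTiter-Glo was added, plates sat 10 min at room temperature, then ATP-coupled luminescence was imaged as the viability read-out.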

Experiment [2] deals with HEK293. Described as above. The conditions noted are these: Five cell lines viability, CellTiter-Glo ATP luminescence, 48-72 h; max response: hits give low values. Put shortly:
as §1
(In general: ATP-based viability assays read luminescence as a measure of living cells.)

In experiment [3] the test system is HaCat. The experiment is described as above. The following applies: Five cell lines viability, CellTiter-Glo ATP luminescence, 48-72 h; max response: hits give low values. The procedure, abridged:
as §1

Experiment [4] relates to KB-3-1. The description is as above. The following applies: Five cell lines viability, CellTiter-Glo ATP luminescence, 48-72 h; max response: hits give low values. Put shortly:
as §1

Experiment [5] relates to NIH3T3. The description is as above. The following applies: Five cell lines viability, CellTiter-Glo ATP luminescence, 48-72 h; max response: hits give low values. Put shortly: as §1
Experiment [6] deals with CRL-7250. The experiment is described as follows: qHTS assay to identify novel small-molecules to repurpose for Merkel cell carcinoma treatment (AID 1296009). The following applies: MCC and control cell lines, CellTiter-Glo viability, 72 h; at 44.8 µM (top of the series) unless noted. The procedure, abridged: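 Cells exposed to NPC (8-point) and MIPE (11-point) compound dilutions for 72 hr at 37 degree celsius; viability read by CellTiter-Glo luminescence, normalized to no-cell and DMSO in-plate controls.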
(In general: qHTS replaces the single test concentration by a dilution series.)

Experiment [7] relates to ICS. The experiment in a line: qHTS profiling for inhibitors of Plasmodium falciparum proliferation (AID 504749).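 Also: 0% = DMSO vehicle and full inhibition = artemisinin control.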 The conditions noted are these: P. falciparum in erythrocytes, SYBR Green DNA, 72 h; series mostly up to 28.7 µM. Put shortly:
(§2)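 P. falciparum-infected erythrocytes (0.3% parasitemia, 2.5% hematocrit final) were exposed to compounds for 72 h at 37 C in 5% CO2, then lysed with SYBR Green buffer overnight at room temperature; parasite DNA fluorescence was normalized to artemisinin and DMSO controls.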

The test system of experiment [8] is JCK. Described as above. The following applies: P. falciparum in erythrocytes, SYBR Green DNA, 72 h; series mostly up to 28.7 µM. The procedure, abridged:
as §2

In experiment [9] the test system is N140. The experiment is described as above. The conditions noted are these: P. falciparum in erythrocytes, SYBR Green DNA, 72 h; series mostly up to 28.7 µM. The procedure, abridged:
as §2

Experiment [10] deals with P93_24. The description is as above. The conditions noted are these: P. falciparum in erythrocytes, SYBR Green DNA, 72 h; series mostly up to 28.7 µM. The procedure, abridged:
as §2

Experiment [11] concerns P94_40. Described as above. The following applies: P. falciparum in erythrocytes, SYBR Green DNA, 72 h; series mostly up to 28.7 µM. The procedure, abridged: as §2
Experiment [12] deals with PAD. Described as above. The following applies: P. falciparum in erythrocytes, SYBR Green DNA, 72 h; series mostly up to 28.7 µM. Put shortly:
as §2

Experiment [13] concerns PC15. Described as above. The conditions noted are these: P. falciparum in erythrocytes, SYBR Green DNA, 72 h; series mostly up to 28.7 µM. Put shortly: as §2
The test system of experiment [14] is PC26. The description is as above. The conditions noted are these: P. falciparum in erythrocytes, SYBR Green DNA, 72 h; series mostly up to 28.7 µM. The procedure, abridged:
as §2

For experiment [15], the system named is PC49. The experiment is described as above. The conditions noted are these: P. falciparum in erythrocytes, SYBR Green DNA, 72 h; series mostly up to 28.7 µM. Put shortly: as §2
The test system of experiment [16] is SC27B. The experiment is described as above. The conditions noted are these: P. falciparum in erythrocytes, SYBR Green DNA, 72 h; series mostly up to 28.7 µM. Put shortly:
as §2

In experiment [17] the test system is TAB109. The experiment is described as above. The following applies: P. falciparum in erythrocytes, SYBR Green DNA, 72 h; series mostly up to 28.7 µM. Put shortly: as §2
Experiment [18] concerns TAB113. The description is as above. The following applies: P. falciparum in erythrocytes, SYBR Green DNA, 72 h; series mostly up to 28.7 µM. The procedure, abridged: as §2
Experiment [19] deals with TAB165. The description is as above. The conditions noted are these: P. falciparum in erythrocytes, SYBR Green DNA, 72 h; series mostly up to 28.7 µM. Put shortly:
as §2

The test system of experiment [20] is W2. The description is as above. The conditions noted are these: P. falciparum in erythrocytes, SYBR Green DNA, 72 h; series mostly up to 28.7 µM. The procedure, abridged:
as §2
Also: nearly all actives have a fitted effect of over 60% in size.

For `CN(C)CCc1c[nH]c2cccc(O)c12`, the call in [1] and in [3] was inactive. The max response in [2] was -13.6%; in experiment [4], -8.17%; in experiment [5] it was 2.31%. In experiment [6], the outcome is “inactive [at 92 µM]”.

For `CCCOC(=O)Cc1ccc(OCC(=O)N(CC)CC)c(OC)c1`, the max response was -7.4% in experiment [1]; -10.1% in [2]; -1.71% in experiment [3]; -8.87% in experiment [4]; -20.5% in [5].

Regarding `CN1[C@@H]2CC[C@H]1CC(OC(=O)c1cc(Cl)cc(Cl)c1)C2` (stereo partly drawn), the values for the max response in experiment [1], in experiment [3] and in experiment [4] were -20.4%, 3.49% and -13.9%, respectively. Further, the Potency in [2] was 26.6 µM (active).

Consider `O=C(O)Cc1ccccc1`, for which the max response in experiment [1] was -22.4%; in [2], -7.97%; in [4], -2.72%. For the same molecule, the molecule was classed as inactive in experiment [3] and in experiment [5].

Regarding `CCC1(c2cccc(O)c2)CCCCN(C)C1` (stereo not drawn), the max response in experiment [1] is -9.91%; in experiment [2] it was -2.39%; in experiment [3] it was -5.66%; in experiment [4] it was 24.1%; in experiment [5] it was 2.43%.

For the molecule `COc1ccc(C(=O)N2CCCC2=O)cc1`, the Potency entry in experiment [7], in experiment [8], in experiment [9], in experiment [10], in experiment [11] and in [12] was “inactive” each time. The Potency entry in experiment [13], in [14], in experiment [15], in [16], in experiment [17] and in experiment [18] was “inactive” in each case. Moreover, the Potency result in [19] and in experiment [20] was “inactive” in each case. Also, the max response in experiment [1] was -4.75% and 1.19%; in experiment [3], -10.2% and -4.53%; in experiment [4], -8.06%; in [5], -15.7% and -0.26%. In experiment [2], the molecule was called inactive.

Take `c1ccc2nc(N3CCNCC3)ccc2c1`: the Potency entry in [7], in experiment [8], in [9], in experiment [10], in experiment [11] and in experiment [12] was “inactive” each time. Moreover, the Potency result in [13], in [14], in experiment [15], in experiment [16], in experiment [17] and in experiment [18] was “inactive” throughout. Moreover, the Potency entry in experiment [19] and in [20] was “inactive” each time. The max response in [1] is -2.05%; in experiment [2] it was -18%; in experiment [3], -23.1%; in experiment [4], -16.3%; in [5], 0.319%.
